For nine compounds, outcome and AC50 results are on record in PubChem BioAssay AID2284378 (EPA ToxCast).

Results filed as inconclusive are left out. Activity calls are given as the source filed them. The calls were made as follows: active = hit-call score of the fitted dose curve at least 0.9, where 1 is the maximum; inconclusive = response in the unintended direction; inactive = score below 0.9.

For this assay, the system named is frog Retinoid X Receptor beta (RXRb), gene 394278. Kind of assay: ATG_frRXRb_EcoTox2: Attagene TRANS-FACTORIAL EcoTox-2 HepG2 Assay for frog Retinoid X Receptor beta (RXRb). Here is the method:
ATG_EcoTox2 is a cell-based, multiplexed assay created by modifying the existing Attagene TRANS-FACTORIAL system to include a panel of nuclear receptors from some or all the following species: human (Homo sapiens), african clawed frog (Xenopus laevis), rainbow trout (Oncorhynchus mykiss), japanese medaka (Oryzias latipes), and zebrafish (Danio rerio). The ECOTOX2-FACTORIAL format uses HepG2, a human liver cell line, with measurements taken at 24 hours after chemical dosing in a 24-well plate. ATG_frRXRb_EcoTox2 is one of 29 assay components calculated in the ATG_EcoTox2 assay. It is designed to make measurements of mRNA induction, a form of inducible reporter, as detected with fluorescence intensity signals by Reverse transcription polymerase chain reaction (RT-PCR) and Capillary electrophoresis technology.The assay endpoint ATG_frRXRb_EcoTox2 was analyzed in the positive analysis fitting direction relative to DMSO as the negative control and baseline of activity. Using a type of inducible reporter, measures of mRNA for gain-of-signal activity can be used to understand the reporter gene at the transcription factor-level as they relate to the gene RXRb. Furthermore, this assay endpoint can be referred to as a primary readout, because this assay has produced multiple assay endpoints where this one serves a reporter gene function. To generalize the intended target to other relatable targets, this assay endpoint is annotated to the nuclear receptor intended target family, where the subfamily is non-steroidal.
Human liver HepG2 cells are transiently transfected with multiple reporter transcription units (MRTUs) in 6-well plates using FuGene 6 reagent (Roche; 3 ml FuGene/1 mg DNA). The MRTU constructs are regulated by a cis-regulating element (promoter). Each RTU expresses a GAL4-UAS that regulates the transcription of a nearby target reporter gene sequence. A major difference between the CIS and TRANS system is that in CIS activities of endogenous TFs are measured, whereas the TRANS assay evaluates changes in activities of exogenous, chimeric NR-Gal4 proteins. […] At the end of 24 hour incubation, total RNA was isolated using TriZol reagent (Invitrogen). The isolated RNA is then reverse-transcribed using oligo(dT) primer and Mo-MLV reverse transcriptase (Invitrogen) with DNAse I (Ambion) treatment for 30 min. The one-tenth of the produced cDNA was amplified by PCR using Taq DNA polymerase (Invitrogen) and two reporter sequence-specific primers. The PCR products were fluorescently labeled by primer extension with 6-arboxyfluorescein (6-FAM) 5'-labeled reporter sequence-specific primer (2 min at 95 C, 20 s at 68 C and 10 min at 72 C) and these products were digested with 5U of HpaI (New England Biolabs) for 2h at 37 C. The fragments were purified using Qiaquick PCR columns (Qiagen), analyzed on an ABI 3130xL genetic analyzer (Applied Biosystems) with peak positions identified by using a set of X-rhodamine (ROX)-labeled MapMarker1000 molecular weight standards (BioVentures). The raw capillary electrophoresis data was processed using Attagraph software (Attagene).
On to `C[C@]12C=CC(=O)C=C1CC[C@@H]1[C@@H]2C(=O)C[C@@]2(C)[C@H]1CC[C@]2(O)C(=O)CO`, for which the compound was called inactive. `CC(c1cc2ccccc2s1)N(O)C(N)=O` (centres undefined): the outcome was inactive.

Regarding `CC(C)(Oc1ccc(Cl)cc1)C(=O)O`, the outcome was inactive. For the compound `C=C(c1ccc(C(=O)O)cc1)c1cc2c(cc1C)C(C)(C)CCC2(C)C`, the AC50 is 0.00172 µM (active). As for `Cc1cccc(Nc2cc(Cl)nc(SCC(=O)O)n2)c1C`, the AC50 is 23.8 µM (active). Consider `CN(CCOc1ccc(CC2SC(=O)NC2=O)cc1)c1ccccn1` (centres undefined), for which the call was inactive.

Regarding `CC(C)OC(=O)C(C)(C)Oc1ccc(C(=O)c2ccc(Cl)cc2)cc1`, the compound was called inactive. With `Cc1ccc(C)c(OCCCC(C)(C)C(=O)O)c1`, the outcome was inactive.

`C[C@@H]1C[C@H]2[C@@H]3CCC4=CC(=O)C=C[C@]4(C)[C@@]3(F)[C@@H](O)C[C@]2(C)[C@@]1(O)C(=O)COP(=O)(O)O`: the compound was called inactive.

A word on the AC50: it is the concentration at which the activity in the assay is half-maximal.
